Molecules are shown by their SMILES. Where “and” joins values, the source holds several entries; their conditions need not be identical. Equal entries are not always repeated. The whole screen tested about 16,000 compounds, of which about 2,600 (16%) were called active. Roughly 20% stayed inconclusive and do not appear here. The entries come from a sample that favours actives as a whole. A number with no mark means an inactive call. Calls come from the whole dose curve; as a rule, active = well fitted curve in the direction sought with a large enough effect; inconclusive = small, poorly fitted or top-dose-only effect, or effect the other way; inactive = no such curve, though single readings can be large or run the other way.
% is set by controls: 0 for no effect and ±100 for the full control effect.

The assay deals with Cytochrome P450 2D6 (Homo sapiens) (UniProt P10635). Briefly: Cytochrome panel assay with activity outcomes. To be noted: recombinant CYP, pro-luciferin dealkylation, luminescence, p450-cyp2d6; series mostly up to 57.1 µM; activity, negative = inhibition: at the top concentration.
Chain of Cytochrome P450 2D6 (Homo sapiens) (P10635 whole entry, looked up): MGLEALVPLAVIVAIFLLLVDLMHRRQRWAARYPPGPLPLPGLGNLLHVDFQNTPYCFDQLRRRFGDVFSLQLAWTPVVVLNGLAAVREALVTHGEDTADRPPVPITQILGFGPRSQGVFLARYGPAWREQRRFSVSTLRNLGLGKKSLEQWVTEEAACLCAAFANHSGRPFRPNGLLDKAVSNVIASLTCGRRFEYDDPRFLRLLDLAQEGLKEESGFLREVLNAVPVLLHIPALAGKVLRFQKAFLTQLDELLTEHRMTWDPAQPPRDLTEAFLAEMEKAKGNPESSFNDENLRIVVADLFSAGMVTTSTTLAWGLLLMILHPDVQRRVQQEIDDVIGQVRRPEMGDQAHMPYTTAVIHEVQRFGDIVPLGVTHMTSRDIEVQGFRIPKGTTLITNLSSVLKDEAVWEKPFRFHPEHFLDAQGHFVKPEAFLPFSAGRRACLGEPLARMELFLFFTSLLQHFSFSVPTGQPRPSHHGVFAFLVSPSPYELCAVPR
For `CSCC[C@@H](N)P(C)(=O)O`, the activity, negative = inhibition was 3.31% [at 11.4 µM].

In the case of `C[C@@H]1O[C@H](C[N+](C)(C)C)CS1`, the “activity, negative = inhibition” value was 4.31%.

Usually AC50 stands for the midpoint of the concentration-response curve, whichever way the signal moves. For `C[C@@H](Cc1cccc(C(F)(F)F)c1)NCCCc1ccccc1`, the AC50 was 0.0126 µM (active).

As for `CCOP(=O)(OCC)C(NC(C)=O)C(Cl)(Cl)Cl` (centres undefined), the “activity, negative = inhibition” value is 2.71%.

With `CCCCN(CCCC)CCC(O)c1cc2c(Cl)cc(Cl)cc2c2cc(C(F)(F)F)ccc12` (centres undefined), the AC50 was 3.98 µM (active).

For the compound `O=P(O)(O)C(Cl)(Cl)P(=O)(O)O`, the “activity, negative = inhibition” value was 11%.

As to `NC(=O)CN1C[C@@H](O)CC1=O`, the “activity, negative = inhibition” value is 1.68%.

With `CC[C@H](Oc1ccc(Cl)cc1)C(=O)OC1C[C@H]2CC[C@@H](C1)N2C` (some centres undefined), the AC50 is 0.00631 µM (active).

For the compound `CC[C@@]1(O)C(=O)OCc2c1cc1n(c2=O)Cc2cc3c(NC(=O)CN)cccc3nc2-1`, the activity, negative = inhibition was 3.66% [at 11.4 µM].

As for `C[C@@H]1[C@H]2C=C[C@@H]1[C@@H](c1c3ccc(=O)c(O)c-3oc3c(O)c(O)ccc13)[C@@H]2C(=O)O`, the activity, negative = inhibition was 2.68% [at 11.4 µM].

In the case of `COC(=O)c1cc2c(cn1)[nH]c1ccccc12`, the “activity, negative = inhibition” value was -1.19%.

`CC(C)CN1CCC2(CC1)CCN(S(C)(=O)=O)CC2`: the AC50 was 0.794 µM (active).

In the case of `CC(=O)[C@@H]1CC[C@H]2[C@H]3CC[C@H]4C[C@@H](O)CC[C@]4(C)[C@@H]3CC[C@]12C`, the “activity, negative = inhibition” value is -4.86%.

On to `c1ccc(N2CC[C@@]3(CCCNC3)C2)nc1`, for which the “activity, negative = inhibition” value was -1.61%.

With `CC(=O)c1c(O)c(C)c(O)c(Cc2c(O)c3c(c(C(=O)/C=C\c4ccccc4)c2O)OC(C)(C)C=C3)c1O`, the “activity, negative = inhibition” value is -9.48%.

As for `CC(C)NP(=O)(NC(C)C)OP(=O)(NC(C)C)NC(C)C`, the AC50 result is “inactive”.

On to `CCCN(CCC)C(=O)Cc1c(-c2ccc(Cl)cc2)nc2c(Cl)cc(Cl)cn12`, for which the “activity, negative = inhibition” value is 2.68%.

Consider `CNC(=O)Oc1ccc2c(c1)[C@@]1(C)CCN(C)[C@@H]1N2C`, for which the AC50 is 0.251 µM (active).

For `COc1cc([C@@H](O)CN)ccc1O`, the AC50 entry was “inactive”.

`C[C@@]12CC[C@H]3[C@@H](CC[C@@H]4C[C@H](O)CC[C@]43C)[C@H]1CC[C@H]2O`: the “activity, negative = inhibition” value is 6.56%.

For the compound `COc1cc(CCN)ccc1O`, the “activity, negative = inhibition” value was -0.172%.

For `c1ccc(CN2CCC3(CCNCC3)CC2)cc1`, the “activity, negative = inhibition” value is -16.1%.

Take `C[C@H]1CCCC=CC2C[C@H](O)C[C@@H]2[C@H](O)/C=C\C(=O)O1` (some centres undefined): the “activity, negative = inhibition” value is 9.19%.

In the case of `CC1(C)CCC(C)(C)c2c1ccc(O)c2Cc1c(O)ccc2c1C(C)(C)CCC2(C)C`, the activity, negative = inhibition is 4.74% [at 11.4 µM].

`C[C@@]12CC[C@@H]3[C@@H](CC[C@H]4C[C@@H](O)CC[C@]43C)[C@H]1CC[C@@H]2c1cc(C(F)(F)F)n[nH]1`: the activity, negative = inhibition is -7.84% [at 11.4 µM].

In the case of `CC[C@@H]1[C@@H]2C[C@H]3[C@H]4N(C)c5ccccc5[C@@]45C[C@@H]([C@@H]2[C@@H]5O)N3[C@H]1O`, the AC50 is 3.98 µM (active).

In the case of `Fc1ccc(CCNCc2ccc(Cl)c(Cl)c2)cc1`, the AC50 is 0.398 µM (active).

Consider `CCCCc1nc2ccccc2c(=O)n1-c1ccccc1[N+](=O)[O-]`, for which the “activity, negative = inhibition” value was -22.1%.

As for `S=C=Nc1cccc(C2(N3CCCCC3)CCCCC2)c1`, the AC50 is 10 µM (active).

For `C[C@H]1C(=O)O[C@@H]2CCN3CC=C(COC(=O)[C@@](C)(O)[C@@]1(C)O)[C@H]23`, the “activity, negative = inhibition” value was 6.81% [at 25.6 µM].

As for `O=c1[nH]cnc2[nH]cc(CN3CCCCC3)c12`, the activity, negative = inhibition was 7.9% [at 11.4 µM].

In the case of `CC1(C)N=C(N)N=C(N)N1c1cccc(C(=O)Nc2ccc(S(=O)(=O)F)cc2)c1`, the AC50 was 2 µM (active).

As for `Cn1cc(C(=O)C(=O)N[C@H]2CN3CCC2CC3)c2ccccc21`, the AC50 was 0.0631 µM (active).

With `N[C@@H](CP(=O)(O)O)C(=O)O`, the activity, negative = inhibition was -1.79% [at 11.4 µM].

As for `CC(=Nc1c(C)n(C)n(-c2ccccc2)c1=O)c1c(O)n(Cc2ccccc2)c(=O)[nH]c1=O`, the “activity, negative = inhibition” value was -3.59%.

In the case of `C[C@@H]1O[C@@H](O[C@H]2C[C@@H](O)[C@]3(CO)[C@@H]4[C@@H](O)C[C@]5(C)[C@H]([C@@H]6COC(=O)C6)CC[C@@]5(O)[C@H]4CC[C@@]3(O)C2)[C@H](O)[C@H](O)[C@@H]1O`, the “activity, negative = inhibition” value is 3.18%.

For `Cn1ccnc1`, the “activity, negative = inhibition” value is 7.17%.

For `Cn1c(O)c(C(=N)COc2ccccc2)c(=O)n(C)c1=O`, the “activity, negative = inhibition” value was -6.8%.

For the compound `C=C[C@H]1CN2CC[C@@H]1C[C@H]2[C@@H](O)c1ccnc2ccccc12`, the AC50 is 3.16 µM (active) and 501 nM (active).

In the case of `N/C(=N\N=C/c1ccc(-c2ccc(O)c(C(=O)O)c2)o1)N[N+](=O)[O-]`, the “activity, negative = inhibition” value is -7.29%.

Regarding `CCCCn1c(O)c(C(CC)=NCc2ccc(F)cc2)c(=O)[nH]c1=O`, the “activity, negative = inhibition” value is -4.9%.

For the compound `CCCCCCCC/C=C\CCCCCCCC(N)=O`, the “activity, negative = inhibition” value was 12.7%.

For `COc1cc2c(cc1O)[C@H]1Cc3ccc(OC)c(O)c3CN1CC2`, the AC50 is 0.0316 µM (active).

Consider `NCCc1c[nH]c2ccc(OC(=O)C(=O)O)cc12`, for which the activity, negative = inhibition was -17.3% [at 11.4 µM].

As for `Cn1cnc(CCN)c1`, the “activity, negative = inhibition” value is 10.3%.

Turning to `O=C(Nc1cccc(C(F)(F)F)c1)c1cccn(Cc2ccc3c(c2)OC(F)(F)O3)c1=O`, the AC50 result was “inactive”.

On to `CN1CCC2(CC1)CCN(C(=O)Oc1ccccc1)CC2`, for which the “activity, negative = inhibition” value was -0.504%.

Consider `CC(C)N[C@@H](C)Cc1ccc(I)cc1`, for which the AC50 was 0.1 µM (active).

Consider `CN1C2CCC1/C(=C\c1ccccc1)C(=O)/C2=C\c1ccccc1`, for which the AC50 was 0.158 µM (active).

The values are drawn from PubChem BioAssay AID1851 (National Center for Advancing Translational Sciences (NCATS), 2009).
